Data as given in PubChem BioAssay AID1851 (National Center for Advancing Translational Sciences (NCATS), 2009).
The campaign covered roughly 16,000 compounds. About 5,100 (32%) were called active. About 25% were inconclusive and are not listed. The list shows a part of the results. Unmarked numbers belong to inactive results. Calls come from the whole dose curve; as a rule, active = well fitted curve in the direction sought with a large enough effect; inconclusive = small, poorly fitted or top-dose-only effect, or effect the other way; inactive = no such curve, though single readings can be large or run the other way.
% is set by controls: 0 for no effect and ±100 for the full control effect.

These compounds were tested against Cytochrome P450 3A4 (Homo sapiens) (UniProt P08684) (assay: Cytochrome panel assay with activity outcomes). Conditions: recombinant CYP, pro-luciferin dealkylation, luminescence, p450-cyp3a4; series mostly up to 57.1 µM.
Cytochrome P450 3A4 (Homo sapiens), sequence (P08684 whole entry, looked up): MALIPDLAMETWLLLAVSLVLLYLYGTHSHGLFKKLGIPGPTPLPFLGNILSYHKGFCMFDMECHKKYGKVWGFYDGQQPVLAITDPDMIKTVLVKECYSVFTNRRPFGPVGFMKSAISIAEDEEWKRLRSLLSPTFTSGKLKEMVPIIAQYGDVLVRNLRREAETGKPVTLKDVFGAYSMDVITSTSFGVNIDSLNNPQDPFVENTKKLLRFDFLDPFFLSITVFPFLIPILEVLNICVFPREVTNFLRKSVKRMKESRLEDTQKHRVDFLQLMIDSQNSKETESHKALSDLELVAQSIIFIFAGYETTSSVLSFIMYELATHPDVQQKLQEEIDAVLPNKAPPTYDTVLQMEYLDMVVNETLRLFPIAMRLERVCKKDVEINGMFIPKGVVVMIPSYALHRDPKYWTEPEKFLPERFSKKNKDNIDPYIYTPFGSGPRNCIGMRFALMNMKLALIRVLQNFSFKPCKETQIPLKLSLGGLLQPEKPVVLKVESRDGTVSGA
For `CC(C)CC(=O)C[C@H](O)C(Cl)(Cl)Cl`, the activity, negative = inhibition was 1.61% [at 11.4 µM].
With `O=S(=O)(c1ccccc1)N1CCCCC1c1cccnc1` (centres undefined) the AC50 was 2.24 µM (active).
`C[C@H]1CN(C2CCC(C#N)(c3ccc(F)cc3)CC2)CC[C@@]1(C(=O)O)c1ccccc1` (some centres undefined) showed an activity, negative = inhibition of 0.78% [at 25.6 µM].
For `c1ccc2c(c1)[I+]c1ccccc1-2`, the AC50 was 3.16 µM (active).
For `CN1[C@@H](C[C@@H](O)c2ccccc2)CCC[C@@H]1C[C@H](O)c1ccccc1`, the activity, negative = inhibition was “inactive”.
`Cn1c(=O)c2[nH]cnc2n(C)c1=O` was tested, and the activity, negative = inhibition was “inactive”.
For `Cc1noc(C)c1C(=O)N1CCC2(CCCN(CC(C)C)C2)CC1`, the activity, negative = inhibition was “inactive”.
`CC(C)CNCCc1ccccn1` showed an activity, negative = inhibition of -8.38% [at 11.4 µM].
In the case of `C[C@H](N)c1cccc(Cl)c1Cl`, the AC50 was 25.1 µM (active).
For `Cc1c(C(=O)c2ccc3ccccc3c2)c2cccc3c2n1[C@H](CN1CCOCC1)CO3`, the AC50 was 7.94 µM (active).
In the case of `Nc1ccc(CCN2CCN(c3cccc(C(F)(F)F)c3)CC2)cc1`, the AC50 was 7.94 µM (active).
In the case of `CCN(CC)C1=NC(=[N+](CC)CC)c2ccccc21`, the activity, negative = inhibition was “inactive”.
In the case of `CSC([N-]/N=C/c1cccc(C)n1)=[S]=[Cu].CS[C@H]([S-])[N-]/N=C/c1cccc(C)n1`, the AC50 was 3.98 µM (active).
With `O=C(O)[C@@H]1[C@H](C(=O)O)[C@]2(Cl)C(Cl)=C(Cl)[C@@]1(Cl)C2(Cl)Cl` the activity, negative = inhibition was -9.54% [at 11.4 µM].
For `C[N+]1([O-])[C@@H]2CC[C@H]1CC(OC(=O)[C@@H](CO)c1ccccc1)C2` (some centres undefined), the activity, negative = inhibition was -4.21% [at 25.6 µM].
`C[C@]1(O)CC[C@H]2[C@@H]3[C@@H](O)CC4=CC(=O)CC[C@@]4(C)[C@H]3CC[C@]21C` gave an activity, negative = inhibition of -2.12% [at 11.4 µM].
In the case of `CCCCc1ccc(C(=O)O)nc1`, the activity, negative = inhibition was -1.67% [at 25.6 µM].
For `CCCOc1ccc2[nH]cc(C3=CCNCC3)c2n1`, the AC50 was 2.51 µM (active).
`CC[C@@H]1[C@@H]2C[C@H]3[C@H]4N(C)c5ccccc5[C@@]45C[C@@H]([C@@H]2[C@@H]5O)N3[C@H]1O` gave an activity, negative = inhibition of 1.61% [at 25.6 µM].
`CC(=O)OCC1=C(C(=O)O)N2C(=O)[C@@H](N)[C@@H]2SC1` was tested, and the activity, negative = inhibition was “inactive”.
`CC(=O)O[C@H]1C[C@@H](O[C@@H]2[C@H](C)O[C@H](O[C@@H]3[C@H](C)O[C@H](O[C@@H]4CC[C@@]5(C)[C@@H](CC[C@]6(C)[C@]5(C)C[C@H](O)[C@]5(C)[C@@H](C7=CC(=O)OC7)CC[C@@]56O)C4)C[C@@H]3O)C[C@@H]2O)O[C@@H](C)[C@H]1O[C@H]1O[C@@H](CO)[C@@H](O)[C@@H](O)[C@@H]1O` was tested, and the activity, negative = inhibition was “inactive”.
In the case of `CC(C)CN1CCC2(CC1)CCN(S(C)(=O)=O)CC2`, the activity, negative = inhibition was “inactive”.
For `COc1ccc2c(c1)[C@]13CCCC[C@@H]1[C@H](C2)NCC3`, the AC50 was 15.8 µM (active).
For `O=C1C=C2C=C[C@H]3C[C@@]2(O1)[C@H]1CCCCN31`, the activity, negative = inhibition was -13.1% [at 25.6 µM].
With `Cc1nc2ccccc2c(=O)n1-n1cnnc1` the activity, negative = inhibition was “inactive”.
`O=[As](O)(O)c1ccc2nc3cc([As](=O)(O)O)ccc3nc2c1` showed an activity, negative = inhibition of 5.92% [at 11.4 µM].
Compound `O=[N+]([O-])c1cc(-c2ccc([As](=O)(O)O)cc2)ccc1[As](=O)(O)O` has an activity, negative = inhibition of 9.09% [at 11.4 µM].
In the case of `O=C(Nc1cccc(F)c1)N1CCCC2(CCN(C(=O)Oc3ccccc3)CC2)C1`, the AC50 was 15.8 µM (active).
For `CCCN1CCC[C@@H]2Cc3[nH]ncc3C[C@H]21`, the activity, negative = inhibition was “inactive”.
`NC[C@H](O)c1ccc(O)cc1` was tested, and the activity, negative = inhibition was “inactive”.
`CCCCCC[C@H]1C(=O)O[C@H](C)[C@H](NC(=O)c2cccc(NC=O)c2O)C(=O)O[C@@H](C)[C@H]1OC(=O)CC(C)C` was tested, and the AC50 was 5.01 µM (active).
In the case of `C=C1CC[C@H](O)C/C1=C/C=C1\CCC[C@]2(C)[C@H]1CC[C@H]2[C@@H](C)CCCC(C)C`, the activity, negative = inhibition was “inactive”.
For `CCNC(=O)[C@@H]1O[C@@H](n2cnc3c(N)ncnc32)[C@H](O)[C@H]1O`, the activity, negative = inhibition was “inactive”.
In the case of `N[C@@]1(C(=O)O)CC[C@H](C(=O)O)C1`, the activity, negative = inhibition was “inactive”.
In the case of `NCCCNCCSP(=O)(O)O`, the activity, negative = inhibition was “inactive”.
With `C[C@H]1CC[C@]2(OC1)O[C@@H]1C[C@@H]3[C@@H]4CC[C@H]5C[C@@H](O)CC[C@]5(C)[C@@H]4CC(=O)[C@@]3(C)[C@H]1[C@@H]2C` the activity, negative = inhibition was -5.6% [at 25.6 µM].
With `Cc1cc(C)nc(NC2=NCCS2)n1` the activity, negative = inhibition was “inactive”.
With `C[C@]12CC[C@@H]3C(=CCc4cc(O)ccc43)[C@@H]1CCC2=O` the AC50 was 10 µM (active).
`N=C(N)c1ccc(-c2ccc(-c3ccc(C(=N)N)cc3)o2)cc1` was tested, and the activity, negative = inhibition was 3.4% [at 11.4 µM].
In the case of `O=C(O)c1ccccc1Nc1cccc(C(F)(F)F)c1`, the activity, negative = inhibition was -0.956% [at 25.6 µM].
With `C[C@@]12CCC(=O)C=C1C=C[C@H]1[C@H]3CC[C@](O)(CCC(=O)O)[C@]3(C)CC[C@@H]12` the activity, negative = inhibition was “inactive”.
With `C(#CCN1CCCC1)CN1CCCC1` the activity, negative = inhibition was “inactive”.
`O=P(Nc1ccccc1)(Nc1ccccc1)Oc1cccc(Cl)c1` showed an activity, negative = inhibition of -28.2% [at 2.29 µM].
For `CN1CC[C@]2(C)c3cc(O)ccc3N(C)[C@@H]12`, the activity, negative = inhibition was “inactive”.
Work on `Cc1cc(OC(=O)CCCNC(=O)OC(C)(C)C)c2c3c(c(=O)oc2c1)CCC3` yielded an activity, negative = inhibition of 4.44% [at 2.29 µM].
`NC(=O)c1ccc(C(=O)Nc2ccc([As](=O)(O)O)cc2)cc1` gave an activity, negative = inhibition of 8.53% [at 11.4 µM].
`O=C(COc1ccc2ccccc2c1)N1CCN(CC2CC3C=CC2C3)CC1` (centres undefined) was tested, and the AC50 was 12.6 µM (active).
For `CS(=N)(=O)CC[C@@H](N)C(=O)O` (some centres undefined), the activity, negative = inhibition was “inactive”.
`CCOC(C(=O)OCCCN(CC)CC)(c1ccccc1)c1ccccc1` was tested, and the AC50 was 0.708 µM (active).
In the case of `N[C@H](CP(=O)(O)O)C(=O)O`, the activity, negative = inhibition was “inactive”.
In the case of `N[C@@H](Cn1cc(I)c(=O)[nH]c1=O)C(=O)O`, the activity, negative = inhibition was “inactive”.
For `CC[C@H]1CN2CCc3cc(OC)c(OC)cc3[C@H]2C[C@@H]1C[C@H]1NCCc2c1[nH]c1ccc(O)cc21`, the activity, negative = inhibition was -8.94% [at 11.4 µM].
For `C[C@@]12CC[C@@H]3c4ccc(O)cc4CC[C@H]3[C@H]1CC[C@H]2O`, the activity, negative = inhibition was “inactive”.
In the case of `O=NN(Cc1ccc(Cl)cc1)[C@@H](C(=O)O)c1ccccc1`, the activity, negative = inhibition was -7.56% [at 11.4 µM].
Work on `CC1=NN(c2ccc(S(=O)(=O)O)cc2C)C(=[OH+])[C@H]1N=Nc1cc(S(=O)(=O)O)ccc1C(=O)O.O.[Cr]` yielded an activity, negative = inhibition of 12.6% [at 11.4 µM].
`NNC(=O)c1ccc(O)cc1` was tested, and the AC50 was 5.01 µM (active).
In the case of `NCCCN1CCN(c2ccccc2)CC1`, the activity, negative = inhibition was -17.3% [at 11.4 µM].
With `CCCN(CCC)[C@H]1CCc2c(F)ccc(O)c2C1` the activity, negative = inhibition was “inactive”.
`NC(N)=NS(=O)(=O)c1ccc(N)cc1` was tested, and the activity, negative = inhibition was “inactive”.
